Results filed as inconclusive are left out. A call without a number means that no potency is given here. Activity calls are given as the source filed them. Calls follow the shape of the dose curve; as a rule, active = well fitted cell-killing curve with a large enough effect; inconclusive = small, poorly fitted or top-dose-only effect; inactive = flat fitted curve, though single readings scatter.
Potency is read from the fitted curve at half-maximal effect.

The first assay can be described thus: Cell Viability - LYMP2-007 (AID 979).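 Also: cells exposed to compound for 24 h before reading; nearly all actives have a fitted effect of over 60% in size.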 Particulars: LYMP2-007 lymphoblastoid cell viability; series mostly up to 92.2 µM. Summed up:
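AC50 values come from Hill-equation fits of luminescent intracellular ATP (CellTiter-Glo, 30 min, room temperature) following 24 h compound exposure at 37 C. Cells: LYMP2-007 lymphoblastoid line, 2500 per well, in complete culture medium.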
In the case of `CC(C)(C)CC(C)(C)c1ccc(OCCOCC[N+](C)(C)Cc2ccccc2)cc1`, the Potency is 25.1 µM (active).
As to `C[C@]12CC[C@@H]3c4ccc(O)cc4CC[C@H]3[C@@H]1CC[C@@H]2O`, the Potency entry is “inactive”.
As for `COC1=CC(=O)C[C@@H](C)[C@]12Oc1c(Cl)c(OC)cc(OC)c1C2=O`, the Potency entry is “inactive”.
On the same count and under the same terms, to `C=CCc1ccc(O)c(OC)c1` belongs “inactive”; to `CC(=O)Oc1ccc(C(c2ccc(OC(C)=O)cc2)c2ccccn2)cc1`, “inactive”.
On to `O=C(O)CCCCC(=O)O`, for which the Potency entry was “inactive”.
Take `CCCCCCc1ccc(O)cc1O`: the Potency result is “inactive”.
For `Nc1ccc(C(=O)O)cc1`, the Potency result is “inactive”.
For `CC(=O)O[C@]1(C(C)=O)CC[C@H]2[C@@H]3C[C@H](C)C4=CC(=O)CC[C@]4(C)[C@H]3CC[C@@]21C`, the Potency was 39.8 µM (active).
The same measure, in the same setting: to `CC(O)C(=O)O` (stereo unspecified) belongs “inactive”; to `O=c1ccc2ccccc2o1`, “inactive”; to `NC(=NCCCCCCN=C(N)/N=C(\N)Nc1ccc(Cl)cc1)/N=C(\N)Nc1ccc(Cl)cc1`, 39.8 µM (active).
Still for that read-out and setting: to `O=C1OC(c2ccc(O)cc2)(c2ccc(O)cc2)c2ccccc21` belongs “inactive”.
The same measure, in the same setting: next, `CC/C(=C(/CC)c1ccc(O)cc1)c1ccc(O)cc1`: “inactive”.
`COc1cccc2c1C(=O)c1c(O)c3c(c(O)c1C2=O)C[C@@](O)(C(=O)CO)C[C@@H]3O[C@H]1C[C@H](N)[C@H](O)[C@H](C)O1`: the Potency is 1 µM (active).
As for `CN(C)/N=N/c1nc[nH]c1C(N)=O`, the Potency entry is “inactive”.

Another assay in a line: Cell Viability - LYMP2-008 (AID 980). Also: nearly all actives have a fitted effect of over 60% in size. To be noted: LYMP2-008 lymphoblastoid cell viability, qHTS; series mostly up to 92.2 µM. In outline:
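Cytotoxicity determined from ATP-dependent luciferase luminescence (CellTiter-Glo) following 24 h compound exposure of human lymphoblastoid LYMP2-008 cells at 37 C. Concentration-response data fitted to the Hill equation to give AC50.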
(qHTS replaces the single test concentration by a dilution series.)
Consider `CC(C)(C)CC(C)(C)c1ccc(OCCOCC[N+](C)(C)Cc2ccccc2)cc1`, for which the Potency is 31.6 µM (active).
Same read-out and setting: to `C[C@]12CC[C@@H]3c4ccc(O)cc4CC[C@H]3[C@@H]1CC[C@@H]2O` belongs “inactive”; to `COC1=CC(=O)C[C@@H](C)[C@]12Oc1c(Cl)c(OC)cc(OC)c1C2=O`, “inactive”.
On the same count and under the same terms, next, `C=CCc1ccc(O)c(OC)c1`: “inactive”; `CC(=O)Oc1ccc(C(c2ccc(OC(C)=O)cc2)c2ccccn2)cc1`: “inactive”; `Oc1ccc(O)cc1`: 50.1 µM (active).
Turning to `O=C(O)CCCCC(=O)O`, the Potency result is “inactive”.
As for `CCCCCCc1ccc(O)cc1O`, the Potency result was “inactive”.
On the same count and under the same terms, next, `Nc1ccc(C(=O)O)cc1`: “inactive”.
For the molecule `CC(=O)O[C@]1(C(C)=O)CC[C@H]2[C@@H]3C[C@H](C)C4=CC(=O)CC[C@]4(C)[C@H]3CC[C@@]21C`, the Potency was 39.8 µM (active).
On the same count and under the same terms, next, `CC(O)C(=O)O` (stereo unspecified): “inactive”.
Same read-out and setting: next, `O=c1ccc2ccccc2o1`: “inactive”; `NC(=NCCCCCCN=C(N)/N=C(\N)Nc1ccc(Cl)cc1)/N=C(\N)Nc1ccc(Cl)cc1`: 39.8 µM (active).
In the case of `O=C1OC(c2ccc(O)cc2)(c2ccc(O)cc2)c2ccccc21`, the Potency result was “inactive”.
Regarding `CC/C(=C(/CC)c1ccc(O)cc1)c1ccc(O)cc1`, the Potency entry is “inactive”.
Regarding `Oc1c(Cl)cc(Cl)cc1Sc1cc(Cl)cc(Cl)c1O`, the Potency is 31.6 µM (active).
On the same count and under the same terms, next, `CN(C)/N=N/c1nc[nH]c1C(N)=O`: “inactive”.

A short description of another assay: Cell Viability - LYMP2-010 (AID 981).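 Also: cells exposed to compound for 24 hours at 37 °C; nearly all actives have a fitted effect of over 55% in size.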 To be noted: LYMP2-010 lymphoblastoid cell viability, qHTS; series mostly up to 92.2 µM. Summed up:
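CellTiter-Glo ATP luminescence measured cytotoxicity after 24 h compound exposure at 37 C. LYMP2-010 cells were seeded at 2500/well, with tetraoctylammonium bromide as control; concentration-response curves gave AC50 values by the Hill equation.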
For the molecule `CC(C)(C)CC(C)(C)c1ccc(OCCOCC[N+](C)(C)Cc2ccccc2)cc1`, the Potency was 31.6 µM (active).
Same read-out and setting: next, `Oc1c(I)cc(Cl)c2cccnc12`: 50.1 µM (active).
Same read-out and setting: next, `C[C@]12CC[C@@H]3c4ccc(O)cc4CC[C@H]3[C@@H]1CC[C@@H]2O`: “inactive”; `C=C(CC)C(=O)c1ccc(OCC(=O)O)c(Cl)c1Cl`: 39.8 µM (active).
As to `COC1=CC(=O)C[C@@H](C)[C@]12Oc1c(Cl)c(OC)cc(OC)c1C2=O`, the Potency result is “inactive”.
On the same count and under the same terms, to `C=CCc1ccc(O)c(OC)c1` belongs “inactive”; to `CC(=O)Oc1ccc(C(c2ccc(OC(C)=O)cc2)c2ccccn2)cc1`, “inactive”.
Same read-out and setting: next, `Oc1ccc(O)cc1`: 39.8 µM (active); `O=C(O)CCCCC(=O)O`: “inactive”; `CCCCCCc1ccc(O)cc1O`: “inactive”.
On to `Nc1ccc(C(=O)O)cc1`, for which the Potency entry was “inactive”.
Consider `COc1cccc2c1C(=O)c1c(O)c3c(c(O)c1C2=O)C[C@@](O)(C(C)=O)C[C@@H]3O[C@H]1C[C@H](N)[C@H](O)[C@H](C)O1`, for which the Potency is 0.199 µM (active).
As for `CC(=O)O[C@]1(C(C)=O)CC[C@H]2[C@@H]3C[C@H](C)C4=CC(=O)CC[C@]4(C)[C@H]3CC[C@@]21C`, the Potency is 31.6 µM (active).
Same read-out and setting: next, `CC(O)C(=O)O` (stereo unspecified): “inactive”.
As for `O=c1ccc2ccccc2o1`, the Potency result is “inactive”.
For the molecule `NC(=NCCCCCCN=C(N)/N=C(\N)Nc1ccc(Cl)cc1)/N=C(\N)Nc1ccc(Cl)cc1`, the Potency is 39.8 µM (active).
In the case of `O=C1OC(c2ccc(O)cc2)(c2ccc(O)cc2)c2ccccc21`, the Potency entry was “inactive”.
Still for that read-out and setting: to `COc1cccc2c1C(=O)c1c(O)c3c(c(O)c1C2=O)C[C@@](O)(C(=O)CO)C[C@@H]3O[C@H]1C[C@H](N)[C@H](O)[C@H](C)O1` belongs 0.251 µM (active); to `Oc1c(Cl)cc(Cl)cc1Sc1cc(Cl)cc(Cl)c1O`, 50.1 µM (active).
Turning to `CN(C)/N=N/c1nc[nH]c1C(N)=O`, the Potency result was “inactive”.

A short description of another assay: Cell Viability - LYMP2-012 (AID 982).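 Also: cellular ATP by luciferase luminescence where a drop means cytotoxicity; cells exposed to compound for one day before reading; nearly all actives have a fitted effect of over 55% in size.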 To be noted: LYMP2-012 lymphoblastoid cell viability qHTS; series mostly up to 92.2 µM.
Turning to `CC(C)(C)CC(C)(C)c1ccc(OCCOCC[N+](C)(C)Cc2ccccc2)cc1`, the Potency is 20 µM (active).
Same read-out and setting: to `C[C@]12CC[C@@H]3c4ccc(O)cc4CC[C@H]3[C@@H]1CC[C@@H]2O` belongs “inactive”; to `C=C(CC)C(=O)c1ccc(OCC(=O)O)c(Cl)c1Cl`, 39.8 µM (active).
On the same count and under the same terms, next, `COC1=CC(=O)C[C@@H](C)[C@]12Oc1c(Cl)c(OC)cc(OC)c1C2=O`: “inactive”; `C=CCc1ccc(O)c(OC)c1`: “inactive”; `CC(=O)Oc1ccc(C(c2ccc(OC(C)=O)cc2)c2ccccn2)cc1`: “inactive”.
On the same count and under the same terms, next, `Oc1ccc(O)cc1`: 50.1 µM (active).
With `O=C(O)CCCCC(=O)O`, the Potency result was “inactive”.
Regarding `CCCCCCc1ccc(O)cc1O`, the Potency result is “inactive”.
As to `Nc1ccc(C(=O)O)cc1`, the Potency result was “inactive”.
As to `COc1cccc2c1C(=O)c1c(O)c3c(c(O)c1C2=O)C[C@@](O)(C(C)=O)C[C@@H]3O[C@H]1C[C@H](N)[C@H](O)[C@H](C)O1`, the Potency is 0.158 µM (active).
On the same count and under the same terms, next, `CC(=O)O[C@]1(C(C)=O)CC[C@H]2[C@@H]3C[C@H](C)C4=CC(=O)CC[C@]4(C)[C@H]3CC[C@@]21C`: 31.6 µM (active); `CC(O)C(=O)O` (stereo unspecified): “inactive”; `O=c1ccc2ccccc2o1`: “inactive”.
As to `NC(=NCCCCCCN=C(N)/N=C(\N)Nc1ccc(Cl)cc1)/N=C(\N)Nc1ccc(Cl)cc1`, the Potency is 39.8 µM (active).
Regarding `O=C1OC(c2ccc(O)cc2)(c2ccc(O)cc2)c2ccccc21`, the Potency entry was “inactive”.
Same read-out and setting: to `COc1cccc2c1C(=O)c1c(O)c3c(c(O)c1C2=O)C[C@@](O)(C(=O)CO)C[C@@H]3O[C@H]1C[C@H](N)[C@H](O)[C@H](C)O1` belongs 0.199 µM (active).
On the same count and under the same terms, to `CN(C)/N=N/c1nc[nH]c1C(N)=O` belongs “inactive”.

(Values after PubChem BioAssay (NCATS).)
